Experimental data reported in article PMC4336329 (PLoS ONE, 2015).
Hit rate of the full screen: of about 310,000 compounds, about 14,000 (4.5%) showed an effect of 50% or more. Effects have a minus sign here. Many of the other results were omitted from the sample, so strong results are more common in it than they were.
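Also: peak tail current of the secondary pulse compared with the same well before compound.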

Each compound was assayed against human ether-à-go-go-related gene (hERG) potassium channel (human, UniProt Q12809) (assay: primary screen, population patch clamp on CHO cells stably expressing hERG; higher = less effect of the substance).
human ether-à-go-go-related gene (hERG) potassium channel, sequence (Q12809 whole entry, looked up): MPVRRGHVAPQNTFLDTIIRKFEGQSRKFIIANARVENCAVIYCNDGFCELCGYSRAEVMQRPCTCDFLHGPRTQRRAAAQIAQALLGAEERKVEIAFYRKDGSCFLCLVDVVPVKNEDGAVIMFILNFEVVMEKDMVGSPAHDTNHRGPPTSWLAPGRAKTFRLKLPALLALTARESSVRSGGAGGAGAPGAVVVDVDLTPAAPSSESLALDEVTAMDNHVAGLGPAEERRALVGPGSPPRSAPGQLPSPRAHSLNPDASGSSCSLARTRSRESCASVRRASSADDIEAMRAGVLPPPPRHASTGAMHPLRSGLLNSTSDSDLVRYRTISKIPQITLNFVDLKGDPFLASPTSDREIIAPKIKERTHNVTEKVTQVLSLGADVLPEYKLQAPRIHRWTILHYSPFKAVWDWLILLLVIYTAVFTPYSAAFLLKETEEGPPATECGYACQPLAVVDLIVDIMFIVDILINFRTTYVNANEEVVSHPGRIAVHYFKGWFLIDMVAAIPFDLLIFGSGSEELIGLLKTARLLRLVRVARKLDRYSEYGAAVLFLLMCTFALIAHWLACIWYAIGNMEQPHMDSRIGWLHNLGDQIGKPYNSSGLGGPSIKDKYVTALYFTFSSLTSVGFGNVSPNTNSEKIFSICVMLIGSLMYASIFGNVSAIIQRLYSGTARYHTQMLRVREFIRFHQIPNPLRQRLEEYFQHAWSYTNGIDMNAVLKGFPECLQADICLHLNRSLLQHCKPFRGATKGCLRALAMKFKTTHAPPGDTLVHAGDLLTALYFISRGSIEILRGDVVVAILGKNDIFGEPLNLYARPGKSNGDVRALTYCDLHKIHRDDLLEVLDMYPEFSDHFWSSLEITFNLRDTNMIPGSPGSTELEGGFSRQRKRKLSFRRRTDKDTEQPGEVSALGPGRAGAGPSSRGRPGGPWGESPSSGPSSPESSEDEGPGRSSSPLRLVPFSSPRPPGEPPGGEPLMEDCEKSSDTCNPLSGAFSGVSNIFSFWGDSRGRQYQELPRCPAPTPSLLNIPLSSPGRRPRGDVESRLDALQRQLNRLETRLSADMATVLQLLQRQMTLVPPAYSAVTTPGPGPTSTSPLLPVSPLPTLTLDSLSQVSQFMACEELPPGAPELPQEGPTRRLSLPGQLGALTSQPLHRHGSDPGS
In the case of `CCc1ccc(-c2cc(C)no2)cc1S(=O)(=O)N1CCOc2ccc(C)cc21`, the “hERG current change (%, negative = inhibition) at 10uM” value is reported as 13.1%. `COC(=O)C1=C(C)N(CCc2ccccc2)C(=O)/C1=C\c1ccco1` was tested, and the “hERG current change (%, negative = inhibition) at 10uM” value was -4.19%. For `O=[N+]([O-])c1ccc(N2CCN(CCOCCO)CC2)c([N+](=O)[O-])c1`, the “hERG current change (%, negative = inhibition) at 10uM” value was -45.6%. With `Cc1ccc(C(=O)c2coc3ccc(O)c(Cl)c23)cc1` the “hERG current change (%, negative = inhibition) at 10uM” value was -26.5%. In the case of `Cc1c(OCC(=O)NCCCn2ccnc2)ccc2c3c(c(=O)oc12)CCCC3`, the “hERG current change (%, negative = inhibition) at 10uM” value is reported as -48.2%. `CS(=O)(=O)Nc1ccc(C(=O)NC2CCCCC2)cc1` was tested, and the “hERG current change (%, negative = inhibition) at 10uM” value was -0.845%. `CCC(C)N1C(=O)CCC1C(=O)N1CCN(c2ccc(F)cc2)CC1` (stereo not drawn) was tested, and the “hERG current change (%, negative = inhibition) at 10uM” value was -28.3%. `O=C(c1ccco1)c1coc2c1cc(O)c1ccccc12` was tested, and the “hERG current change (%, negative = inhibition) at 10uM” value was 13.4%. With `O=C(Nc1ccc(Br)cc1)N1CCc2ccccc2C1` the “hERG current change (%, negative = inhibition) at 10uM” value was 2.91%. In the case of `COc1cc(C(CCN2CCCC2)c2c(OC)cc(OC)c3c(C)cc(=O)oc23)cc(OC)c1OC` (stereo not drawn), the “hERG current change (%, negative = inhibition) at 10uM” value is reported as -75.5%. In the case of `Cc1cc(=O)oc2cc(OCC(=O)NCCCn3ccnc3)ccc12`, the “hERG current change (%, negative = inhibition) at 10uM” value is reported as 7.58%. For `COc1ccc(C(=O)N2CCc3cc(OC)c(OC)cc3C2c2ccc(OC)c(OC)c2)cc1` (stereo not drawn), the “hERG current change (%, negative = inhibition) at 10uM” value was -12%. With `Cc1cccc(C)c1N(CC(O)Cn1c2ccccc2c2ccccc21)S(C)(=O)=O` (stereo not drawn) the “hERG current change (%, negative = inhibition) at 10uM” value was 18.6%. In the case of `O=C(Nc1ccccc1Oc1cccnc1)C1CCCN(C/C=C/c2ccccc2)C1` (stereo not drawn), the “hERG current change (%, negative = inhibition) at 10uM” value is reported as -76.9%. `COc1ccccc1OCc1nc(C#N)c(NCCCn2ccnc2)o1` was tested, and the “hERG current change (%, negative = inhibition) at 10uM” value was 6.7%. `CC1CCN(CCOc2ccccc2-c2ccccc2)CC1.O=C(O)C(=O)O` was tested, and the “hERG current change (%, negative = inhibition) at 10uM” value was -58.6%. `O=C(COc1ccc(Br)cc1Cl)N1CCN(c2ncccn2)CC1` was tested, and the “hERG current change (%, negative = inhibition) at 10uM” value was -49.7%. With `COCC(=O)NC1CC2CCCC(C1)N2Cc1ccccc1` (stereo not drawn) the “hERG current change (%, negative = inhibition) at 10uM” value was -4.63%. For `O=C1/C(=C\c2cccnc2)CN(Cc2ccccc2)C/C1=C\c1cccnc1`, the “hERG current change (%, negative = inhibition) at 10uM” value was -29.4%. For `Cc1ccc(NS(=O)(=O)c2ccc(Br)s2)nc1`, the “hERG current change (%, negative = inhibition) at 10uM” value was 23.4%. `N#Cc1ccc(Cn2cc(C=O)c3ccccc32)cc1` was tested, and the “hERG current change (%, negative = inhibition) at 10uM” value was -80.8%. For `COc1ccc(CCNc2ncnc3c2nnn3Cc2ccccc2)cc1`, the “hERG current change (%, negative = inhibition) at 10uM” value was 13%. In the case of `C=CCNC(=O)/C(=C\c1ccc([N+](=O)[O-])cc1)NC(C)=O`, the “hERG current change (%, negative = inhibition) at 10uM” value is reported as 2.33%. In the case of `COc1ccc(OCC(O)CNC(=O)/C=C/c2cccc([N+](=O)[O-])c2)cc1` (stereo not drawn), the “hERG current change (%, negative = inhibition) at 10uM” value is reported as 17.6%.
